# Hit rate of the full screen: of about 3,300 compounds, about 20 (0.6%) were called active. This is one part of a sample in which actives are shown more often than they occur.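 How the source made its calls: active means growth inhibition above 90%, meaning viable cell count cut by more than 90% versus vehicle controls; inactive means growth inhibition below 90%.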
# Assay: HT29 colon tumor cell growth inhibition, primary screen, imaging, high content imaging, 72 h, CellTiter-Glo (AID 772);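 on condensed nuclei: condensed means nuclear area below control median minus 1.5 SD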
# Details: HCS imaging cell count, at 10 µM, stronger effect = higher value; for condensed nuclei: measured here: percent cells with condensed nuclei
# [1] = measured here: ATP CellTiter-Glo viability
Compound,growth inhibition,growth inhibition [1],condensed nuclei
CN1CCCN=C1COC(=O)C(O)(c1ccccc1)C1CCCCC1 (configuration not stated),-62.6% (inactive),-21.5%,2.98%
Cc1cc(=O)oc(C)c1C(=O)NCCNC(=O)c1c(C)cc(=O)oc1C,5.17% (inactive),-5.21%,2.08%
CCOc1ccc(C2C(C(=O)c3ccc(C)o3)=C(O)C(=O)N2CCN2CCOCC2)cc1OC (configuration not stated),-37.5% (inactive),-33.6%,4.84%
c1ccc(CN2CCN(c3ncnc4c3[nH]c3ccccc34)CC2)cc1,93.4% (active),88.4%,27.8%
Cc1[nH]c2ccc(F)cc2c(=O)c1SC(F)(F)C(F)C(F)(F)F (configuration not stated),-7.36% (inactive),-57.2%,1.61%
CCCSc1nc(C)c(CC(=O)O)c(=O)[nH]1,-32.6% (inactive),-21%,3.23%
Cc1c(C(=O)O)sc(=S)n1-c1ccccc1,46.5% (inactive),9.56%,3.47%
CC1(C)CC(=O)C2=C(C1)Oc1nc3ccccc3cc1C2C(C#N)C#N (configuration not stated),92.5% (active),71.1%,0%
N#Cc1nc(-c2cccs2)oc1NCc1ccc2c(c1)OCO2,48% (inactive),8.08%,3.78%
C=CCNc1nc(C2(C)CC3(CC(C)(C)OC3=O)C(=O)O2)cs1 (configuration not stated),-18.2% (inactive),-56.2%,1.83%
CCOC(=O)c1sc(-n2[nH]c(C)cc2=O)nc1C,14.3% (inactive),-4.21%,1.46%
CCOC(=O)/C(C#N)=C1\Nc2ccccc2N=C1N(CC(C)C)CC(C)C,15.8% (inactive),-0.53%,3.37%
COc1ccc2[nH]c(C)c(C(=O)CN3CCN(C(=O)c4ccco4)CC3)c2c1,-20.9% (inactive),-49.5%,3.46%
C=CCOC(=O)C1=C(C)OC(N)=C(C#N)C1c1ccoc1 (configuration not stated),45.6% (inactive),21.7%,6.32%
CCN(CC)CCN1C(=O)C(O)=C(C(=O)c2ccco2)C1c1ccccn1 (configuration not stated),-51.4% (inactive),-77%,2.14%
C=CCOC(=O)C1=C(C)NC(SCC(=O)Nc2ccc(C)c(Cl)c2)=C(C#N)C1c1ccco1 (configuration not stated),81.3% (inactive),81.8%,10.5%
Cc1ccc(N2C(=O)[C@@H]3[C@H](C2=O)C2CCCN2[C@@H]3C(=O)c2ccccc2)cc1 (some centres not stated),61.8% (inactive),9.87%,4.55%
CCCOc1ccc(CSC(CC(=O)O)C(=O)O)cc1 (configuration not stated),-29% (inactive),-72.1%,0.98%
CCCCC(=O)c1c(C)cc(C)[nH]c1=O,-16.9% (inactive),-46.2%,1.27%
N#CC(C(=O)NC1CCCCC1)c1nc2ccccc2nc1N1CCN(c2ccccc2F)CC1 (configuration not stated),-45.2% (inactive),-45.5%,1.44%
C=CCNc1nc(-c2ccc(O)c(C(N)=O)c2)cs1,-5% (inactive),38.5%,8.5%
CCOC(=O)CSc1nnc2n(Cc3ccccc3)c(=O)c3c4c(sc3n12)CCC4,17.8% (inactive),-5.86%,16.9%
COCCCn1c2nc3ccccc3nc2c2c(=O)n(-c3ccccc3OC)c(C)nc21,-36.8% (inactive),-45.7%,1.23%
CCN(CC)c1ccc2cc(-c3nnc(-c4ccncc4)o3)c(=O)oc2c1,99.1% (active),-9.72%,4.75%
